Screening results: PubChem, National Center for Advancing Translational Sciences (NCATS)
Hits are enriched below; roughly 20% of the tested compounds scored in any of these assays.
Shiga inhibitor: inhibitors of Shiga toxin in Vero cells; Vero cells, Shiga toxin protein synthesis inhibition reporter; inhibition, % at 38.7 µM; actives 9.2% (n = 290,000); AID 2315; in the data active = inhibition mostly above about 28%, no sharp cut-off; inactive = mostly below about 43%; note: 0% is about no effect
Pf growth 48h: P. falciparum growth inhibition at 48 hours (one generation) | actives 5.9% (n = 310,000) | P. falciparum luciferase growth in erythrocytes, 48 h | Potency, µM (top dose mostly 28.7 µM), for inactives: at the highest dose activity change, negative = inhibition, most hits filed as inhibitors | AID 504832; note: potency is the fitted concentration of half-maximal effect; % is set by controls: 0 for no effect and ±100 for the full control effect
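Read-out is firefly luciferase luminescence from an integrated reporter in P. falciparum, so falling signal marks reduced parasite growth. Infected erythrocytes were at 2% hematocrit and 0.1% parasitemia (final) in Albumax-supplemented RPMI 1640.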
Cycloheximide cs: counter-screen hit for Shiga toxin inhibitors, cycloheximide; actives 12% (n = 300,000); max response, %; AID 2314; cell reporter, cycloheximide protein synthesis inhibition counterscreen; in the data active = max response mostly above about 13%, no sharp cut-off; inactive = mostly below about 14%; note: read at 38.3 µM for the half of the compounds with a filed dose; 0% is about no effect
Pf growth 96h: P. falciparum growth inhibition at 96 hours; P. falciparum luciferase reporter growth, 96 h; Potency, µM (highest dose often 28.7 µM), for inactives: at the top dose activity change, negative = inhibition, most hits filed as inhibitors; actives 6.9% (n = 320,000); AID 504834; note: potency is the fitted concentration of half-maximal effect; % is set by controls: 0 for no effect and ±100 for the full control effect
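Readout is luminescence from an integrated firefly luciferase in P. falciparum. Red cells, 2% hematocrit and 0.05% parasitemia final, were cultured with compound through two parasite generations (96 hours) at 37 C, 5% CO2.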
HCMV antiviral: blocks human cytomegalovirus replication; AID 1259415; HFF cells, HCMV-luciferase reporter, 72 h; hits give low values; actives 4.5% (n = 410,000); activity change, negative = inhibition, % at 57.5 µM; in the data active = activity change below about -60%; inconclusive = no clear call, values can overlap the other calls; inactive = above about -39%; note: % is set by controls: 0 for no effect and ±100 for the full control effect
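Two-dose cell screen: HFF monolayers treated with compounds and infected with luciferase-expressing HCMV at 1 PFU/cell, 72 h at 37C, then lysed for luciferase measurement.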
An asterisk follows results filed as active; i = inactive; ? = inconclusive; nt = no result shown; [ ] = dose if it differs, or a comment. Unless noted, calls come from the whole dose curve; as a rule, active = well fitted inhibition curve with a large enough effect; inconclusive = small, poorly fitted or top-dose-only effect, or another doubt; inactive = no such curve, though single readings can be large or run the other way.

SMILES | Shiga inhibitor | Pf growth 48h | Cycloheximide cs | Pf growth 96h | HCMV antiviral
CN(C)CCNC(=O)c1sc2nc(-c3ccccc3)cc(C(F)(F)F)c2c1N | -10 | ? | -1 | -26% | -9
CC1(C(=O)Nc2ccc3c(c2)OCCO3)CCC(=O)N1CCOc1ccccc1 (centres undefined) | nt | nt | nt | nt | -8
COc1ccc(/C=C/C(=O)c2cc(Br)ccc2OC(=O)c2ccco2)cc1OC | 10 | 12µM* | 10 | 20% | 21
Cc1ccc(-c2nnn(CC(=O)NC3CC4CCC3C4)n2)cc1 (centres undefined) | 12 | 21% | 12* | -18% | -17
COc1ccc(Cl)cc1S(=O)(=O)NCCCn1ccnc1 | nt | 33% | -2 | i | 24
COc1ccccc1-c1cc(-c2ccc(C)cc2)nc(SCc2nnc(-c3ccccc3)o2)c1C#N | -10 | ? | -2 | 341% | -22
Cc1ccc(S(=O)(=O)Oc2ccc(/C=C(/NC(=O)c3ccccc3)C(=O)Nc3ccccc3)cc2)cc1 | -9 | ? | 4 | 9.3µM* | 33
COc1ccc2sc(N(Cc3cccnc3)C(=O)c3ccc4c(c3)OCCO4)nc2c1 | nt | nt | nt | nt | -90*
O=C(O)Cc1sc(-c2ccccc2Cl)nc1-c1ccccc1 | -7 | -18% | 4 | -6% | 59
CC(C)COCC(O)CCC(=O)NNC(=S)Nc1ccccc1 (centres undefined) | -8 | 8% | -2 | -1% | -6
Cc1ccc(S(=O)(=O)NCC2CCC(C(=O)NCCc3ccccc3)CC2)cc1 (centres undefined) | nt | nt | nt | nt | 0
CC1C/C(=N\NC(=O)c2ccc([N+](=O)[O-])cc2)CC(C)(C)C1 (centres undefined) | 16 | -9% | 7 | 41% | -16
CC(C)N1C(=O)CC(Nc2ccc(N3CCOCC3)cc2)C1=O (centres undefined) | 30 | nt | 39* | 68% | 19
CN(C)c1ccc(NC(=O)CSc2nnc(-c3cnccn3)n2C)cc1 | 37 | -19% | 13* | ? | -7
COc1ccccc1NCC(=O)Nc1cc(S(=O)(=O)N2CCOCC2)ccc1N1CCOCC1 | -8 | ? | -1 | ? | 10
c1ccc(Cn2ccnc2SCc2nnc(-c3ccccc3)o2)cc1 | 14 | -24% | 19 | -30% | 8
Nc1ccc2[nH]ncc2c1 | -9 | -23% | -3 | ? | -61*
Cc1ccc(N(CC(=O)NCCc2ccc(Cl)cc2)S(=O)(=O)c2c(C)noc2C)cc1 | -4 | -5% | -2 | 2.3µM* | -30
CCOC(=O)N1CCN(S(=O)(=O)c2cc(OCC(=O)NC3CCCCC3)c(C)cc2Cl)CC1 | -14 | nt | -3 | 0.66µM* | -70*
O=C(NC1CCCCC1)C(c1cccs1)N(C(=O)c1ccco1)c1ccc2c(c1)OCCO2 (centres undefined) | 10* | ? | 24* | 303% | -61*
COc1cc(/C=C(/C#N)C(=O)Nc2ccc(C)cc2)ccc1Oc1nc(Cl)ncc1F | 9 | 5% | 10 | -3% | ?
CC(=Nc1ccccc1O)c1sc2ccccc2c1O | 67* | ? | 33* | 15µM* | 37
O=S(=O)(c1ccc(N=C2NN=C(c3cc(F)ccc3F)CS2)cc1)N1CCOCC1 | 3 | 2.3µM* | 6 | ? | -99*
CN(C)c1ccc(NC(=O)C[n+]2ccccc2)cc1 | 8 | 0% | -2 | 31% | -19
Cc1coc2cc3oc(=O)c(CC(=O)N4C[C@H]5C[C@@H](C4)c4cccc(=O)n4C5)c(C)c3cc12 | -2 | 0% | -2 | ? | -14
SMILES | Shiga inhibitor | Pf growth 48h | Cycloheximide cs | Pf growth 96h | HCMV antiviral
CC(=O)Nc1ccc(NC(=O)C(F)(F)F)cc1 | -5 | 35% | -4 | 20% | -22
COc1ccc(-c2csc3nc(-c4cccnc4)nc(N4CCC(C(N)=O)CC4)c23)cc1OC | -5 | -25% | -2 | 0% | 77
CC1(C)CC(NC(=O)Cc2ccccc2)CC(C)(C)N1 | nt | 11% | -2 | ? | 20
CC1(C)CC(=O)c2cc(-c3nc(-c4ccc(Cl)cc4)cs3)c(=O)[nH]c2C1 | nt | nt | nt | nt | -4
COc1ccc(NC(=O)CCCn2nc(C)c3c(C)n(-c4ccccc4)nc3c2=O)cc1OC | 2 | 2% | -2 | ? | 28
OC1O[C@H](c2ccc3c(c2)OCO3)[C@H]2CO[C@H](c3ccc4c(c3)OCO4)[C@@H]12 (some centres undefined) | -1 | 0% | -3 | 52% | -12
CCN(c1ccc(NC(=O)c2ccc(N3CCCC3=O)cc2)cc1)C(C)C | nt | ? | nt | ? | -70*
